According to PubChem BioAssay (Tox21):
Where “and” joins values, the source holds several entries; their conditions need not be identical. Identical values can stand only once. A number with no mark means an inactive call. Records with an inconclusive call do not appear. Entries that show only a call come without a potency. Calls of active or inactive are those of the source. Unless noted, calls follow the shape of the dose curve; as a rule, active = well fitted curve in the direction sought with a large enough effect in the repeat runs; inconclusive = weak or mixed curves; inactive = no such curve, though single readings can be large; an effect the other way counts as inactive or inconclusive.

Tests used:
[1] = molecular target: Androgen receptor (Homo sapiens) (UniProt P10275); assay: qHTS assay to identify small molecule antagonists of the androgen receptor (AR) signaling pathway using the MDA cell line in the presence of 0.5 nM R1881 (AID 1259243); also: nearly all actives have a fitted effect of over 50% in size; also: potency is read from the fitted curve at half-maximal effect
In short: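 Luminescence from an AR/GR-responsive MMTV-luciferase construct in MDA-kb2 breast carcinoma cells, read 30 min after ONE-Glo, following 16 hr co-treatment with compounds and 0.5 nM R1881.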

[2] = molecular target: Estrogen receptor (Homo sapiens) (UniProt P03372); assay: qHTS assay to identify small molecule antagonists of the estrogen receptor alpha (ER-alpha) signaling pathway using the BG1 cell line in the presence of 0.1 nM 17-beta-estradiol (AID 1259244); also: nearly all actives have a fitted effect of over 50% in size; also: potency is read from the fitted curve at half-maximal effect
In short: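 Luciferase signal from VM7Luc4E2 ERE-reporter cells, co-dosed with test compound and 0.1 nM final 17beta-estradiol for 22 h, read with ONE-Glo.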

[3] = qHTS assay to identify small molecule HDAC inhibitors (AID 1259364);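 also: wild-type HCT-116 cells with endogenous class I/II HDAC activity; top concentration of the series differs between compounds; nearly all actives have a fitted effect of over 45% in size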
In short: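 HCT-116 wt cells, 1,500/well, overnight attach. Compounds (DMSO) 2 h, 37 °C. HDAC-Glo I/II, 30 min RT. Luminescence.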

[4] = qHTS assay to identify small molecule HDAC inhibitors - cell viability counter screen (AID 1259365); also: series mostly up to about 92 µM; nearly all actives have a fitted effect of over 50% in size
In short: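 HCT-116 wild-type, overnight attachment; 2hr drug exposure, 37C; CellTiter-Glo luminescent ATP readout after 30min RT.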

[5] = qHTS assay to identify small molecule agonists of the sonic hedgehog signaling (Shh) pathway - cell viability counter screen (AID 1259366); also: nearly all actives have a fitted effect of over 50% in size; also: potency is read from the fitted curve at half-maximal effect
In short: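 Compounds in DMSO were pin-transferred onto 3T3 Gli1-Luc cells that had settled 4hr; plates then stood 24hr at 37C and 5% CO2. One hour before the end, CellTiter-Fluor was added and fluorescence recorded.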

[6] = qHTS assay to identify small molecule antagonists of the sonic hedgehog signaling (Shh) pathway - cell viability counter screen (AID 1259367); also: nearly all actives have a fitted effect of over 55% in size; also: potency is read from the fitted curve at half-maximal effect
In short: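 CellTiter-Fluor signal in conditioned medium-stimulated 3T3 Gli1-Luc cells, 23 hr compound exposure, 37C.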

[7] = qHTS assay to identify small molecule agonists of the sonic hedgehog signaling (Shh) pathway (AID 1259368; calls by dose curve;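 also: NIH/3T3-derived 3T3Gli1-Luc cells carrying a stable Gli1-driven firefly luciferase reporter; series mostly up to about 92 µM; nearly all actives have a fitted effect of over 15% in size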)
In short: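 Following a 24 hr incubation with DMSO-dissolved compounds at 37 C, 5% CO2, Gli1-Luc NIH/3T3-derived cells received luciferase reagent for 30 min at room temperature prior to luminescence measurement.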

[8] = qHTS assay to identify small molecule antagonists of the sonic hedgehog signaling (Shh) pathway (AID 1259369; calls by dose curve; also: nearly all actives have a fitted effect of over 45% in size; also: potency is read from the fitted curve at half-maximal effect)
In short: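 Read-out is luminescence from a firefly luciferase gene controlled by the Gli1 response element, in 3T3Gli1-Luc cells pre-incubated 4hr then exposed to compounds and conditioned medium for 24hr.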

[9] = molecular target: Estrogen receptor beta (Homo sapiens) (UniProt Q92731); assay: qHTS assay to identify small molecule agonists of the estrogen receptor beta (ER-beta) signaling pathway (AID 1259377; active = well fitted activation curve with a large enough effect in the signal ratio in the repeat runs, not every such curve was filed as active; the % refers to the signal ratio)
In short: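 qHTS in ER-beta-UAS-bla HEK293T cells: 6 hr settling, then 16 hr compound at 37C, then LiveBLAzer substrate 2 h at RT before fluorescence reading.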

[10] = qHTS assay to identify small molecule phospholipidosis (PLD) inducers (AID 1259344; active = well fitted curve in the direction sought with a large enough effect; an effect the other way counts as inactive or inconclusive)
In short: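 Accumulated phospholipid, stained red by LipidTOX during 24 h compound treatment of HepG2 cells at 37 C, is quantified from images as pit number and intensity, normalised per cell using Hoechst-stained nuclei.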

Sequence of Estrogen receptor (Homo sapiens) (P03372 whole entry, looked up): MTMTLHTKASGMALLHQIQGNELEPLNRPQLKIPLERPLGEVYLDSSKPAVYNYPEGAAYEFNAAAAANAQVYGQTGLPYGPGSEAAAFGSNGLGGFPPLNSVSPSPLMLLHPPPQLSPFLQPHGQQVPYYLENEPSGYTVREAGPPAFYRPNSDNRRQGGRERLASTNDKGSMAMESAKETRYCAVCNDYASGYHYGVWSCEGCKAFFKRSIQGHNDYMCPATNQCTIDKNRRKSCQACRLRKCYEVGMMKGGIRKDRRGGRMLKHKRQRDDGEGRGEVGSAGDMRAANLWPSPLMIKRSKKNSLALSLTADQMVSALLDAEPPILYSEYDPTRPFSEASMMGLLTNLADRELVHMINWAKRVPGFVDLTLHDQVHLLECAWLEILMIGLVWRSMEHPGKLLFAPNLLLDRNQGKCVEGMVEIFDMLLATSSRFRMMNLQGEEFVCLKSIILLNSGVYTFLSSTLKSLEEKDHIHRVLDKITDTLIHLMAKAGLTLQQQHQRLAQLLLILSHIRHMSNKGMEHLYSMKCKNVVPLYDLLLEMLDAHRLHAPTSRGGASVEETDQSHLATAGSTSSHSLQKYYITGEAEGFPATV
Sequence of Androgen receptor (Homo sapiens) (P10275 whole entry, looked up): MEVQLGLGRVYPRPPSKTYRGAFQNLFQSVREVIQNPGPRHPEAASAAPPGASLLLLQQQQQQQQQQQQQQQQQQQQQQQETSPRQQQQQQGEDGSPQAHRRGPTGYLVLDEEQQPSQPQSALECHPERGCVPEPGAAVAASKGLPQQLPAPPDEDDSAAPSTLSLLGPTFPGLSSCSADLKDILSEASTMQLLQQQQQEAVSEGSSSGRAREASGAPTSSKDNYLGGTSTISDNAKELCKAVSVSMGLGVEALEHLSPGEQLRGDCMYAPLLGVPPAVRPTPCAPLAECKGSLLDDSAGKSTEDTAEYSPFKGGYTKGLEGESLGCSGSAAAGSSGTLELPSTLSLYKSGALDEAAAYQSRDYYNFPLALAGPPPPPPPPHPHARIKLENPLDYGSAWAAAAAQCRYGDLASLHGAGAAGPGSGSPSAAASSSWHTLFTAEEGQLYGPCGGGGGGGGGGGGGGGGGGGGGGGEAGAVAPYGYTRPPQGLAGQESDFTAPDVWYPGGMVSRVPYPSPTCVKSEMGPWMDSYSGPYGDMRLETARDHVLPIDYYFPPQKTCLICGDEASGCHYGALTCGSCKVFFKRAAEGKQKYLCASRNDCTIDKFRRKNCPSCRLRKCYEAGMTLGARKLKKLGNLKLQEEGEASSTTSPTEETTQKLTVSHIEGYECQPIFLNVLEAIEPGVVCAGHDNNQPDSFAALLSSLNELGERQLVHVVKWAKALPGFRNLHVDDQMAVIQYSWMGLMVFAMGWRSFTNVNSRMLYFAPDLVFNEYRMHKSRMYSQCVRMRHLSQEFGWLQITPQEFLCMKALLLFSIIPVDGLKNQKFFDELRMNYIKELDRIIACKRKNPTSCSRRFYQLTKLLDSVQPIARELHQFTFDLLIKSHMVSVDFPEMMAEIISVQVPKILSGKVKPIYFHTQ
Sequence of Estrogen receptor beta (Homo sapiens) (Q92731 whole entry, looked up): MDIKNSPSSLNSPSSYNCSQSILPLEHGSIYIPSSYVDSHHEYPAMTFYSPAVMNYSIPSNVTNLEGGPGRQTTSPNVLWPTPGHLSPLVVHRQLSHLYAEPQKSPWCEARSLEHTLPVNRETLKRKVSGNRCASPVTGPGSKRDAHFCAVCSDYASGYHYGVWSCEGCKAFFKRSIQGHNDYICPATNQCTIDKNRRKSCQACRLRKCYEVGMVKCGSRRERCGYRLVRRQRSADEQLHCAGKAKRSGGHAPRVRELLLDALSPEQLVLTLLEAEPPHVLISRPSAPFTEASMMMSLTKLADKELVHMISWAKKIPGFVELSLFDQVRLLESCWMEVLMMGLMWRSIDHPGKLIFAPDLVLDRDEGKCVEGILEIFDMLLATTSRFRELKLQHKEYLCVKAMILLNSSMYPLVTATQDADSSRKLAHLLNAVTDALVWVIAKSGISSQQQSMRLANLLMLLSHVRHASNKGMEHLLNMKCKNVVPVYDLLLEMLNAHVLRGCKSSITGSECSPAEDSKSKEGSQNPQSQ

| Structure (SMILES) | Potency [1] | Potency [2] | Potency [3] | Potency [4] | Potency [5] | Potency [6] | Potency [7] | Potency [8] | Potency [9] | Potency [10] |
| --- | --- | --- | --- | --- | --- | --- | --- | --- | --- | --- |
| Cc1ccc(O)cn1 | inactive | inactive | inactive | inactive | inactive | inactive | inactive | – | – | – |
| CC(=O)C=O | inactive | inactive | inactive | inactive | inactive | inactive | inactive | inactive | – | – |
| O=CC1CC1 | inactive | inactive | inactive | inactive | inactive | inactive | inactive | inactive | inactive | – |
| CCCCCCCC(OC)OC | inactive | inactive | inactive | inactive | inactive | inactive | inactive | inactive | – | – |
| CCCCCCCOC(=O)c1ccccc1C(=O)OCCCCCCC | inactive | inactive | inactive | inactive | inactive | inactive | inactive | – | – | – |
| Cn1cccc1 | inactive | inactive | inactive | inactive | inactive | inactive | inactive | inactive | – | – |
| CC1=C(/C=C/C(C)=C/C=C/C(C)=C/C(=O)Nc2ccc(O)cc2)C(C)(C)CCC1 | 55.9 µM (active) and 18.8 µM (active) | 28 µM (active) and 13.3 µM (active) | inactive | inactive | 31.4 µM (active) and 21.1 µM (active) | 28 µM (active) and 21.1 µM (active) | inactive | 14 µM (active) and 11.9 µM (active) | – | inactive |
| COc1ccc(-n2nc(CCC(=O)N(C)O)cc2-c2ccc(Cl)cc2)cc1 | inactive | 26.6 µM (active) | inactive | inactive | inactive | inactive | inactive | 8.41 µM (active) | inactive | – |
| Clc1cccnc1 | inactive | inactive | inactive | inactive | inactive | inactive | inactive | inactive | – | – |
| CCc1cccc(CC)c1NC(=O)C(=O)O | inactive | inactive | inactive | inactive | inactive | inactive | inactive | inactive | – | – |
| C#CC(O)CCC (centres undefined) | inactive | inactive | inactive | inactive | inactive | inactive | inactive | inactive | inactive | – |
| CCCCCCS | inactive | inactive | inactive | inactive | inactive | inactive | inactive | inactive | inactive | – |
